The values that follow come from PubChem BioAssay (NCATS).

Results filed as inconclusive are left out. Calls of active or inactive are those of the source. Calls follow the shape of the dose curve; as a rule, active = well fitted inhibition curve with a large enough effect; inconclusive = small, poorly fitted or top-dose-only effect; inactive = flat fitted curve, though single readings scatter.

This assay deals with Zika virus NS2B-NS3 protease. The experiment in a line: Primary screen GU AMC qHTS for Zika virus inhibitors (AID 1347154).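 Also: 0% = no-inhibitor control and -100% = no-enzyme control; nearly all actives have a fitted effect of over 70% in size.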 Conditions: Zika NS2B-NS3 unlinked protease, AMC fluorogenic substrate; series mostly up to 54.1 µM; activity change, negative = inhibition: at the top concentration. The method, boiled down: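 Unlinked Zika NS2B hydrophilic domain–NS3 protease complex at 25 nM in 10 mM Tris-HCl pH 8.0, 0.01% Tween 20, with an AMC peptide substrate. Fluorescence change (340/450 nm) over 15 min at room temperature, normalized to controls, fitted to 4-parameter Hill.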
With `Cc1ccc(/C=N/n2c(-c3ccccc3)csc2=S)cc1`, the “activity change, negative = inhibition” value is -8.26% (inactive). As for `NS(=O)(=O)c1cc2c(cc1Cl)CN(C1CCCCC1)C2=O`, the figure is -7.03% (inactive); as for `CCN(CC)CCN`, -2.73% (inactive); as for `Cc1ccc(-c2ccccc2C#N)cc1`, -4.98% (inactive). As for `CC(=O)Nc1ccc(S(=O)(=O)Nc2cc(C)on2)cc1`, the figure is 0.421% (inactive); as for `COCCOCC(OC)OC`, -6.39% (inactive); as for `O=C(O)Cc1ccccc1Oc1ccc(Cl)cc1Cl`, 0.733% (inactive). As for `COc1cc(NS(=O)(=O)c2ccc(N)cc2)nc(C)n1`, the figure is -3.77% (inactive); as for `CCCCCCCCCCCCCCCC[n+]1ccccc1`, -15.7% (inactive); as for `CC(C)(C)C(=O)OCOC(=O)C1N2C(=O)CC2S(=O)(=O)C1(C)C` (stereo not drawn), 3.92% (inactive).

In the case of `C[C@@H]1CCC[C@H](C)N1CCCC(O)(c1ccccc1)c1ccccn1` (stereo partly drawn), the “activity change, negative = inhibition” value was -4.66% (inactive). Take `CCNC(=O)NCCCOc1cccc(CN2CCCCC2)c1`: the “activity change, negative = inhibition” value was 6.13% (inactive). As for `CC(=O)/C=C/C=C1/C2CCC(C2)C1(C)C` (stereo not drawn), the “activity change, negative = inhibition” value was -3.04% (inactive). As to `CN1CC(=O)N2[C@H](c3ccc4c(c3)OCO4)c3[nH]c4ccccc4c3C[C@@H]2C1=O`, the “activity change, negative = inhibition” value was 1.29% (inactive). As for `CNC[C@H](O)[C@@H](O)[C@H](O)[C@H](O)CO`, the figure is -3.82% (inactive); as for `COc1cc(C(=O)NC2CCCNC2)cc(OC)c1OC` (stereo not drawn), -0.695% (inactive).

With `CCCCOC(=O)CCCCCCCCC(=O)OCCCC`, the “activity change, negative = inhibition” value is -1.19% (inactive).

Regarding `c1ccc2occc2c1`, the “activity change, negative = inhibition” value was 3.1% [at 104 µM] (inactive). As for `CCCCCCCCCCCC[N+](C)(C)Cc1ccccc1`, the figure is -9.06% (inactive). For the molecule `CCS(=O)(=O)c1ccc(OC)c(C(=O)OC)c1`, the “activity change, negative = inhibition” value was 1.28% (inactive). As for `COC(=O)/C=C\C(=O)OC`, the figure is 3.65% (inactive); as for `Nc1ccc(O)cc1`, -3.26% (inactive); as for `CC1(C)S[C@@H]2[C@H](NC(=O)C(c3ccccc3)S(=O)(=O)O)C(=O)N2[C@H]1C(=O)O` (stereo partly drawn), 3.61% (inactive).
